For 87 compounds, max response, negative = inhibition and Potency results are on record in PubChem BioAssay AID720504 (National Center for Advancing Translational Sciences (NCATS), 2013).

Hit rate of the full screen: of about 360,000 compounds, about 10,000 (2.8%) were called active. Not shown: some 4% with an inconclusive outcome. The list comes from a sample in which actives are over-represented; it also holds similar structures and randomly drawn compounds. A number with no mark means an inactive call. Calls follow the shape of the dose curve; as a rule, active = well fitted inhibition curve with a large enough effect; inconclusive = small, poorly fitted or top-dose-only effect; inactive = flat fitted curve, though single readings scatter.
% is scaled to controls: 0 for no effect and ±100 for the full control effect; potency is read from the fitted curve at half-maximal effect.

For the assay, the target named is Serine/threonine-protein kinase PLK1 (Homo sapiens) (UniProt P53350). Kind of assay: qHTS for Inhibitors of PLK1-PDB (polo-like kinase 1 - polo-box domain): Primary Screen. Also: nearly all actives have a fitted effect of over 65% in size. As to max response, negative = inhibition: series mostly up to about 57 µM. The settings on record: Plk1 PBD binding of FITC phosphopeptide, fluorescence polarization. A general note: Quantitative high-throughput screening tests each substance at several concentrations.
Serine/threonine-protein kinase PLK1 (Homo sapiens), sequence (P53350 whole entry, looked up, the tested form may be a part): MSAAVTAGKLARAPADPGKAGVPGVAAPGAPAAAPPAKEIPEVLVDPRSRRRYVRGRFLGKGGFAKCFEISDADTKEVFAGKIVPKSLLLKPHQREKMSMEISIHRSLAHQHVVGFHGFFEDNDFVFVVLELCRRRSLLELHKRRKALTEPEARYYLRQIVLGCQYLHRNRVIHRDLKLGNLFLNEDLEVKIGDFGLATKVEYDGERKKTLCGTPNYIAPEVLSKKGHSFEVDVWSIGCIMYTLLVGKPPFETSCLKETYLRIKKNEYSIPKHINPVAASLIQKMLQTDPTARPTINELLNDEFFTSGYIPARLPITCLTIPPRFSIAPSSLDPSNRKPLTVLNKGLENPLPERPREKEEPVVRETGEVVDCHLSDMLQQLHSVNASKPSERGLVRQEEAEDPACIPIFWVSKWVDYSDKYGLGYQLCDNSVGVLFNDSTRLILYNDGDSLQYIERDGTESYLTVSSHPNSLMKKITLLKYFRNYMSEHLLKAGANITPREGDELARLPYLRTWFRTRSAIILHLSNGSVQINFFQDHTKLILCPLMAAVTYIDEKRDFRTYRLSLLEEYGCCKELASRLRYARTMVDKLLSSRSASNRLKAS
Consider `Cc1ccc(CN2CCN(Cc3ccc4ncccc4c3)CC2CCO)cc1` (configuration not stated), for which the max response, negative = inhibition is -1.02%.

Regarding `CCc1nc2c(OCc3ccccc3)cccn2c1N(C)C(=O)c1ccco1`, the max response, negative = inhibition was 3.35%. Same read-out and setting: next, `CCNC(=O)c1cnn(-c2ccccc2)c1-c1ccccc1`: -11.7%. Same read-out and setting: in the case of `CC(=O)Nc1ccc(S(=O)(=O)Nc2nccc(/C=C/c3ccccc3F)n2)cc1` it was -13.8%.

`CSc1ncc(C(=O)NCCCc2ccccc2)c(C)n1`: the max response, negative = inhibition was -4.81%. As for `COc1ccc(C(=O)CSc2n[nH]c(N)n2)cc1`, the Potency is 26.7 µM (active). For `Cc1cccc(-c2cnc(C(O)c3ccc4ccccc4c3)[nH]2)c1` (configuration not stated), the max response, negative = inhibition is -0.198%. On the same count and under the same terms, next, `O=C(NCc1cccnc1)Nc1ccccc1F`: -0.233%; `Nc1cc(N)nc(SCC(=O)Nc2cccc(S(=O)(=O)N3CCCCC3)c2)n1`: -3.4%; `COCCCN1C(=O)C(CC(=O)NCc2cccs2)CC(C(=O)N2CCOCC2)=C1C` (configuration not stated): -4.29%. The same measure, in the same setting: next, `CC1(c2cccc(Br)c2)NC(=O)N(CC(=O)NCCC2=CCCCC2)C1=O` (configuration not stated): -9.46%; `Cc1ccc2c(c1)C(c1ccccc1)N(C(=O)c1ccc(F)cc1)CC(=O)N2` (configuration not stated): -0.372%; `Cc1ccc(S(=O)(=O)N2C[C@]3(O)C[C@@H]4C(=O)N(c5ccccc5)C(=O)[C@@H]4C[C@]3(OC(=O)NC3CC3)C2)cc1`: -20.4%. Still for that read-out and setting: next, `COc1ccc(-c2ccc(CN3C(CC(C)C)C(=O)N(Cc4cn(CC5CCCCC5)nn4)CCS3(=O)=O)cc2)cn1` (configuration not stated): -1.42%. Take `COCCCN1C(=O)C(=O)/C(=C(/O)c2ccc3c(c2)CC(C)O3)C1c1cccnc1` (configuration not stated): the max response, negative = inhibition was -4.58%. The same measure, in the same setting: next, `NS(=O)(=O)c1ccc(CNC(=O)c2cccc(Oc3ccccc3)c2)cc1`: -1.88%; `Cc1ccc([C@H]2C[C@H](O)[C@@H](n3cc(COC(=O)c4ccccc4)nn3)CN2C(=O)C2CCCCC2)cc1`: -1.5%. For the compound `O=[N+]([O-])c1ccc(N2CCSCC2)cc1O`, the max response, negative = inhibition is 2.23%. `C=CCn1c(=S)[nH]c2scc(-c3ccco3)c2c1=O`: the Potency was 26.7 µM (active).

Take `CC(=O)c1c(C)c[nH]c1C`: the Potency is 3.36 µM (active). Regarding `CC1(C(=O)Nc2cccc3cccnc23)CCN1C(=O)CCC1CCCC1` (configuration not stated), the max response, negative = inhibition is 0.774%. The same measure, in the same setting: next, `CC(C)(C)OC(=O)N1CCN(C(=O)c2[nH]c(C(F)(F)F)nc2-c2ccccc2)CC1`: 1.58%. Still for that read-out and setting: in the case of `CN1CCN(c2nc3c(c(=O)[nH]c(=O)n3C)n2Cc2cccc3ccccc23)CC1` it was -17.6%. For `COC(=O)Cc1ccc(NC(=S)NCc2ccccc2)cc1`, the max response, negative = inhibition is -14.7%. Take `CO[C@@H]1CN(C)C(=O)c2cc(NC(=O)C3CC3)ccc2OC[C@H](C)N(C(=O)CN2CCOCC2)C[C@@H]1C`: the max response, negative = inhibition was -4.89%. Still for that read-out and setting: in the case of `COCc1cccc(-c2csc(C(O)c3ccc(F)cc3)n2)c1` (configuration not stated) it was -9.74%; in that of `O=C(CCN1CCCCC1)Nc1ccc(F)c(F)c1`, -0.714%. On to `Cc1ccc(S(=O)(=O)N2CCN(S(=O)(=O)N3CCOCC3)CC2)cc1`, for which the max response, negative = inhibition was -4.72%. On the same count and under the same terms, next, `O=C(NCc1ccccc1)C1CNCC(C(=O)NCc2ccccc2)C1` (configuration not stated): 1.25%. The same measure, in the same setting: next, `c1nc(COc2nsnc2N2CCOCC2)cs1`: -14.8%; `N#CCCC(C#N)(c1cccnc1)N1CCOCC1` (configuration not stated): -8.09%.

On to `CCC(C)NC(=O)CCCc1ccccc1` (configuration not stated), for which the max response, negative = inhibition was -5.23%. Same read-out and setting: in the case of `COc1ccc2c(c1)CCCO[C@]21O[C@H](CCO)C[C@H](O)[C@H]1O` it was -7.9%. As for `Cc1sc(NC(=O)c2ccc3ncsc3c2)c(C(N)=O)c1C`, the max response, negative = inhibition was -11%. Same read-out and setting: in the case of `CC(C)[C@@H](NC(=O)OC(C)(C)C)C(=O)NCC1CCC(C(=O)N[C@@H](Cc2ccccc2)C(=O)O)CC1` (some centres not stated) it was 3.75%; in that of `O=[N+]([O-])c1ccccc1S(=O)(=O)Nc1cccc2cccnc12`, -7.49%. Turning to `CC(C)Oc1cc(F)ccc1-c1cc(C(=O)Nc2ccc(F)cc2)[nH]n1`, the max response, negative = inhibition was -4.13%. In the case of `COc1ccc(CNC(=O)/C(C#N)=C/c2cccc(OC)c2OC)cc1`, the max response, negative = inhibition is -17%.

Turning to `O=C(O)CC1=C(Nc2ccccc2)C(=O)N(c2ccccc2)C1c1ccc(Cl)cc1` (configuration not stated), the max response, negative = inhibition is -11.1%. In the case of `Cc1cccc(N2C(=O)SC(SC(=Nc3ccccc3)Nc3ccccc3)C2=O)c1` (configuration not stated), the Potency was 15 µM (active).

Regarding `CCOC(=O)Nc1sc(C(=O)N(C)C)c(C)c1C(=O)OCC`, the max response, negative = inhibition is -6.39%. On the same count and under the same terms, next, `CC(C)C1CCN(C(=O)C2CCC(=O)N(C3CCCCCC3)C2)CC1` (configuration not stated): 0.565%; `CC(=O)O[C@H]1c2ccccc2-c2ccccc2[C@@H]1OC(C)=O`: 1.29%; `CC1(C(=O)NS(=O)(=O)c2ccc(C#N)cc2)CCN1C(=O)c1ccc(C2CCCCC2)cc1` (configuration not stated): -18.9%. Same read-out and setting: in the case of `COc1ccc(C(C(=O)NCc2ccccc2)n2c(=O)c(-c3ccccc3)nc3ccccc32)cc1` (configuration not stated) it was -13.5%; in that of `Cc1no[n+]([O-])c1COc1ccccc1/C=C1\NC(=S)NC1=O`, -11.5%. `COc1cccc(-c2nc3nc(C)cc(C)n3c2NC2CCCCC2)c1`: the max response, negative = inhibition was -13.3%. `Cc1ccc(-n2nc(-c3ccco3)cc2C(=O)NCc2cccnc2)cc1`: the Potency is 9.47 µM (active).

Consider `C[C@H]1CN([C@@H](C)CO)C(=O)c2cc(-c3cccc(F)c3)cnc2O[C@@H]1CN(C)S(C)(=O)=O`, for which the max response, negative = inhibition was -9.21%.

For `Cc1nn(-c2ccccc2)c(C)c1C(=O)OCC(=O)NC(=O)NC1CCCCC1`, the Potency is 21.2 µM (active). The same measure, in the same setting: in the case of `COc1ccc(CC(=O)NCc2nnc(SCC(=O)Nc3ncc(C)s3)n2C)cc1` it was 13.4 µM (active).

With `COc1ccccc1-n1cn[nH]c1=S`, the max response, negative = inhibition is -29.4%. The same measure, in the same setting: in the case of `COc1ccc(C)cc1NC(=S)N1CCOCC1` it was -2.89%; in that of `Cc1cccc(N(CC(=O)N2CCCC2)S(C)(=O)=O)c1C`, -8.37%; in that of `COc1cccc(Nc2nnc(SCC(=O)N3CC(C)OC(C)C3)s2)c1` (configuration not stated), 1.98%. `O=C(Nc1ccccc1-c1ccccc1)c1cccs1`: the Potency is 4.23 µM (active).

Take `O=C(CN1CCN(c2ccccn2)CC1)Nc1ccc(Br)cc1`: the max response, negative = inhibition was -15.1%.

Turning to `COC(=O)c1sc(=S)n(-c2ccccc2)c1N`, the Potency is 10 µM (active). With `CNc1ccc(SC#N)cc1`, the Potency is 23.8 µM (active). In the case of `CCCc1c(-c2ccccc2F)ncn1Cc1ccccc1OC`, the max response, negative = inhibition is -1.08%. Same read-out and setting: in the case of `COc1ccc(C(=O)Nc2c(Cl)cc(Cl)cc2C(=O)N2CCC(C)CC2)cc1` it was -14.4%. As to `CSCCC(C(=O)NC(C)(C)C)n1c(-c2ccccc2)nc2ccccc21` (configuration not stated), the max response, negative = inhibition is -11.3%. On the same count and under the same terms, in the case of `CC1(C(=O)Nc2cccc3c2CCCC3)CCN1C(=O)C1(c2ccccc2)CC1` (configuration not stated) it was 2.66%; in that of `CC1COc2ccccc2N1C(=O)c1ccc(F)cc1` (configuration not stated), -6.97%. In the case of `COC(=O)c1nc(NC(=O)c2ccc(C(C)(C)C)cc2)n[nH]1`, the Potency is 3.77 µM (active). Consider `CC(C)N=C1CCCC1C(=S)SSC(=S)C1CCCC1=NC(C)C` (configuration not stated), for which the Potency is 9.47 µM (active). With `NC(=O)C1(C(N)=O)OC1c1ccc(Cl)cc1Cl` (configuration not stated), the Potency was 16.8 µM (active). As to `Cc1c(NC(=O)c2coc(=O)c(Br)c2)c(=O)n(-c2ccccc2)n1C`, the max response, negative = inhibition is -12.4%. Still for that read-out and setting: next, `Cc1cc(C)c2cc(C#N)c(N3CCNCC3)nc2c1`: -8.16%. For `Cc1cc(NC(=O)CCC(=O)N(CC(=O)NCC2CCCO2)c2ccccc2C)no1` (configuration not stated), the max response, negative = inhibition is -1.5%. Consider `CNc1cncc(-c2ccc(NS(C)(=O)=O)cc2)n1`, for which the max response, negative = inhibition was 6.53%. Still for that read-out and setting: next, `O=S1(=O)CC(N2CCN(c3ccccn3)CC2)CN1Cc1ccc(F)cc1` (configuration not stated): -5.38%. Take `COC(=O)c1c(NC(C)=O)sc(C(=O)Nc2ccccc2OC)c1C`: the Potency is 21.2 µM (active). As for `O=C(O)c1cccc(S(=O)(=O)Nc2ccc(O)cc2Sc2nc3ccccc3s2)c1`, the Potency was 13.4 µM (active). Turning to `Cc1ccc(-c2nn(-c3ccccc3)cc2/C=C/C(=O)Nc2cccc(S(N)(=O)=O)c2)cc1`, the max response, negative = inhibition was -5.39%. Still for that read-out and setting: next, `O=C(O)c1ccccc1NC(=O)c1ccccc1-c1ccccc1C(=O)O`: -6.65%; `COc1cccc(CC(=O)OCC(=O)NCc2ccc3c(c2)OCO3)c1`: -5.11%. As for `C[C@H](CO)N1C[C@H](C)[C@@H](CN(C)C(=O)c2cccc(F)c2)Oc2cc(-c3cncnc3)ccc2S1(=O)=O`, the max response, negative = inhibition is -2.44%. The same measure, in the same setting: next, `Cc1cc(C)n(-c2ccc(NC(=O)C3CCCCN3C(=O)c3cccs3)cc2)n1` (configuration not stated): -7.4%. `O=C(CC(CC(=O)c1ccccc1)c1ccco1)c1ccccc1`: the max response, negative = inhibition is 13.6%. The same measure, in the same setting: in the case of `COc1ccc(-c2nc(SCC(=O)N3CCCC3)n[nH]2)cc1` it was -1.92%; in that of `CC1(C(=O)NCc2ccc3c(c2)OCO3)CCN1C(=O)Cc1cccc2ccccc12` (configuration not stated), -5.76%; in that of `CCOC(=O)C1CCCN(C(=O)c2ccc(C)c(F)c2)CC1` (configuration not stated), -7.52%. The same measure, in the same setting: next, `CC(=O)c1sc(N/N=C/c2ccc(C(C)C)cc2)nc1C`: 11.6%. Same read-out and setting: in the case of `CCCS(=O)(=O)NC(=O)C1(C)CCCN(C(=O)c2cccs2)C1` (configuration not stated) it was -11.7%. For `CN(C)S(=O)(=O)c1cccc(-c2nn(-c3ccccc3)cc2/C=C2\SC(=S)N(CC(=O)O)C2=O)c1`, the Potency is 26.7 µM (active). Take `CCN1/C(=C\c2ccc3ccccc3[n+]2CC)Sc2cc(C)ccc21`: the max response, negative = inhibition was 18.1%.
